Reference: PubChem BioAssay (Tox21)
Several values for one entry are separate records, joined by “and”; a condition that tells them apart may be missing. Equal values may be shown once. Inconclusive results are not listed. A structure can be active in one record and inactive in another. Activity calls are given as the source filed them. Unless noted, the call rests on the fitted dose curve; in most records, active means well fitted curve in the direction sought with a large enough effect in the repeat runs; inconclusive means weak or mixed curves; inactive means no such curve, though single readings can be large; an effect the other way counts as inactive or inconclusive.

Legend:
[1] = qHTS assay to identify small molecule agonists of H2AX (AID 1224845; active means well fitted activation curve with a large enough effect in the signal ratio in the repeat runs, not every such curve was filed as active; the % refers to the signal ratio)
Procedure, shortened: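 Wild-type CHO-K1 cells, plated overnight, exposed 3hr at 37C to 15 concentrations (0.76% DMSO final). Lysed, then HTRF anti-pH2AX (S139) cryptate and anti-H2AX-d2 antibodies, 24 hr room temperature; 665/620 nm emission read.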

[2] = qHTS assay to identify small molecule agonists of the hypoxia (HIF-1) signaling pathway (AID 1224846; active means well fitted activation curve with a large enough effect in the signal ratio in the repeat runs, not every such curve was filed as active; the % refers to the signal ratio)
Procedure, shortened: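 Steps: seed ME-180 HRE-bla cells (2,000/well, 0.5% dialyzed FBS); incubate 5 hrs at 37C; pin-transfer compounds or DMSO; incubate 17 hrs; add LiveBLAzer B/G substrate CCF4-AM; measure reporter activation by FRET.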

[3] = qHTS assay to identify small molecule agonists of H2AX - cell viability counter screen (AID 1224847; calls by dose curve; further: nearly all actives have a fitted effect of over 30% in size; further: potency means the concentration at half of the fitted maximal effect)
Procedure, shortened: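 Viability of CHO-K1 (wild type) cells after 3 hr compound exposure was measured by CellTiter-Glo luminescence.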

[4] = qHTS assay to identify small molecule antagonists of the estrogen related receptor (ERR) signaling pathway from Tox21 library (AID 1224848); further: nearly all actives have a fitted effect of over 50% in size; further: potency means the concentration at half of the fitted maximal effect
Procedure, shortened: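 Luminescent reporter read-out (ONE-Glo) from NTP's ERR cell line after 18 h treatment at 37 C with DMSO-dissolved Tox21 compounds; cells pre-plated 6 h beforehand at 2,000 per well.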

[5] = qHTS assay to identify small molecule agonists of the estrogen related receptor (ERR) signaling pathway from Tox21 library (AID 1224849; calls by dose curve; further: nearly all actives have a fitted effect of over 15% in size); settings: ERR reporter cell line, ONE-Glo luciferase, 18 h; at 92.4 µM (top of the series)
Procedure, shortened: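 Agonist signal is luciferase luminescence from an ERR reporter cell line treated 18 h at 37 C with DMSO-dissolved compounds, read 30 min after ONE-Glo addition at room temperature.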

[6] = qHTS RealTime-Glo MT Cell Viability Assay in HepG2 cells - 24 hour (AID 1224867); further: nearly all actives have a fitted effect of over 50% in size; further: potency means the concentration at half of the fitted maximal effect
Procedure, shortened: (§1)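 Viability was tracked continuously by NanoLuc luminescence from prosubstrate reduced by living HepG2 cells, at successive time points over 40 h of compound exposure. Cells with reagent were preincubated 5 h at 37 °C before compound addition.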

[7] = qHTS RealTime-Glo MT Cell Viability Assay in HEK293 cells - 32 hour (AID 1224868); further: nearly all actives have a fitted effect of over 50% in size; further: potency means the concentration at half of the fitted maximal effect
Procedure, shortened: (§2)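 Viability tracked continuously by luminescence as live cells reduce a prosubstrate for NanoLuc; HEK293 cells preincubated 5 h, compound-treated at 37 C, and read at 0, 8, 16, 24, 32 and 40 h.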

[8] = qHTS RealTime-Glo MT Cell Viability Assay in HepG2 cells - 40 hour (AID 1224870); further: nearly all actives have a fitted effect of over 50% in size
Procedure, shortened: (§3)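 HepG2 cells (600/well) mixed with RealTime-Glo MT reagent, settled 5 h at 37 C/5% CO2 before compound addition. Nonlytic NanoLuc luminescence from viable-cell prosubstrate reduction read repeatedly during 40 h treatment at 37 C.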

[9] = A CellTox Green Cytotoxicity Assay to monitor cytotoxicity in HEK293 cells - 40 hour (AID 1224871); further: nearly all actives have a fitted effect of over 45% in size; further: potency means the concentration at half of the fitted maximal effect
Procedure, shortened: (§4)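 Cytotoxicity was tracked continuously in HEK293 cells by a DNA-binding dye excluded from viable cells. Compounds were transferred in DMSO 5 h after seeding; fluorescence was recorded at intervals up to 40 h.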

[10] = qHTS RealTime-Glo MT Cell Viability Assay in HEK293 cells - 16 hour (AID 1224872); further: nearly all actives have a fitted effect of over 50% in size; further: potency means the concentration at half of the fitted maximal effect
Procedure, shortened: as §2

[11] = qHTS RealTime-Glo MT Cell Viability Assay in HepG2 cells - 8 hour (AID 1224873); further: nearly all actives have a fitted effect of over 55% in size
Procedure, shortened: as §3

[12] = qHTS RealTime-Glo MT Cell Viability Assay in HEK293 cells - 40 hour (AID 1224874); settings: RealTime-Glo luminescence; max response: stronger effect = lower value; further: nearly all actives have a fitted effect of over 50% in size; further: potency means the concentration at half of the fitted maximal effect
Procedure, shortened: (§5)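 Nonlytic bioluminescent viability monitoring. HEK293 at 600 cells/well with reagent; 5 h settle; compound transfer by pintool; plates held at 37 C and read at set time points.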

[13] = A CellTox Green Cytotoxicity Assay to monitor cytotoxicity in HepG2 cells - 16 hour (AID 1224876); further: nearly all actives have a fitted effect of over 45% in size; further: potency means the concentration at half of the fitted maximal effect
Procedure, shortened: (§6)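 Real-time, homogeneous cytotoxicity readout: dead-cell DNA staining by CellTox Green in HepG2 monolayers, fluorescence measured at timed intervals up to 40 h of continuous compound exposure.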

[14] = qHTS RealTime-Glo MT Cell Viability Assay in HepG2 cells - 32 hour (AID 1224877); further: nearly all actives have a fitted effect of over 55% in size; further: potency means the concentration at half of the fitted maximal effect
Procedure, shortened: as §1

[15] = A CellTox Green Cytotoxicity Assay to monitor cytotoxicity in HepG2 cells - 24 hour (AID 1224878); further: nearly all actives have a fitted effect of over 45% in size; further: potency means the concentration at half of the fitted maximal effect
Procedure, shortened: as §6

[16] = A CellTox Green Cytotoxicity Assay to monitor cytotoxicity in HepG2 cells - 40 hour (AID 1224879); further: nearly all actives have a fitted effect of over 40% in size; further: potency means the concentration at half of the fitted maximal effect
Procedure, shortened: as §6

[17] = qHTS RealTime-Glo MT Cell Viability Assay in HEK293 cells - 0 hour (AID 1224880); further: top concentration of the series differs between compounds; nearly all actives have a fitted effect of over 45% in size
Procedure, shortened: as §5

[18] = A CellTox Green Cytotoxicity Assay to monitor cytotoxicity in HEK293 cells - 0 hour (AID 1224869); further: nearly all actives have a fitted effect of over 50% in size
Procedure, shortened: as §4

[19] = A CellTox Green Cytotoxicity Assay to monitor cytotoxicity in HEK293 cells - 24 hour (AID 1224875); further: nearly all actives have a fitted effect of over 45% in size
Procedure, shortened: as §4

[20] = A CellTox Green Cytotoxicity Assay to monitor cytotoxicity in HEK293 cells - 32 hour (AID 1224881); further: nearly all actives have a fitted effect of over 40% in size
Procedure, shortened: as §4
On the % scale 0 is the no-effect control and ±100 the full control effect.

CCCCOCC1CO1 (stereo not given)
inactive and 43.6 µM (active): Potency [13] | Potency [16]
inactive and 19.5 µM (active): Potency [9]
inactive and 38.9 µM (active): Potency [15]
inactive: Potency [1] | outcome [2] | Potency [3] | Potency [4] | activity change, positive = activation [5] 0.0042% and -11% | Potency [6] | Potency [7] | Potency [8] | Potency [10] | Potency [11] | max response [12] 4.37% and 7.91% | Potency [14] | Potency [17]

Cl
inactive: Potency [1] | outcome [2] | Potency [3] | Potency [6] | Potency [7] | Potency [18] | Potency [9] | Potency [10] | Potency [11] | max response [12] 0.872% and 8.14% | Potency [19] | Potency [13] | Potency [14] | Potency [15] | Potency [16] | Potency [17] | Potency [20]

COc1ccc(C=O)cc1OC
inactive: Potency [1] | outcome [2] | Potency [3] | Potency [4] | activity change, positive = activation [5] -3.94% and -4.02% | Potency [6] | Potency [7] | Potency [18] | Potency [8] | Potency [9] | Potency [10] | Potency [11] | max response [12] 1.59% and -6.52% | Potency [19] | Potency [13] | Potency [14] | Potency [15] | Potency [16] | Potency [17]

Cc1cc(Cl)ccc1N=CN(C)C
inactive: Potency [1] | outcome [2] | Potency [3] | Potency [4] | activity change, positive = activation [5] -6.81% and 2.85% | Potency [6] | Potency [7] | Potency [9] | Potency [10] | Potency [11] | max response [12] 2.7% and 1.16% | Potency [19] | Potency [13] | Potency [14] | Potency [15] | Potency [16] | Potency [17] | Potency [20]

ClCc1ccccn1
inactive: Potency [1] | outcome [2] | Potency [3] | Potency [6] | Potency [7] | Potency [18] | Potency [8] | Potency [9] | Potency [10] | Potency [11] | max response [12] 0.166% and 14.2% | Potency [19] | Potency [13] | Potency [14] | Potency [15] | Potency [16] | Potency [17]

CCCCC(C#N)(Cn1cncn1)c1ccc(Cl)cc1 (stereo not given)
active: Potency [4] 48.4 µM
inactive: Potency [1] | outcome [2] | Potency [3] | activity change, positive = activation [5] -34.1% and -20% | Potency [6] | Potency [7] | Potency [18] | Potency [8] | Potency [9] | Potency [10] | Potency [11] | Potency [19] | Potency [13] | Potency [14] | Potency [15] | Potency [17] | Potency [20]

CCOP(=O)(O)OCC (tested in a mixture with another compound)
inactive and 28.2 µM (active): Potency [3]
inactive and 4.33 µM (active): Potency [7]
active: Potency [12] 2.43 µM
inactive and 48.6 µM (active): Potency [6] | Potency [14]
inactive and 24.3 µM (active): Potency [9] | Potency [10]
inactive and 34.4 µM (active): Potency [16]
inactive and 43.3 µM (active): Potency [13] | Potency [15]
inactive: Potency [1] | outcome [2] | Potency [18] | Potency [11] | max response [12] 4.04% | Potency [17]

CSc1nc(NC(C)C)nc(NC(C)C)n1
inactive: Potency [1] | outcome [2] | Potency [3] | Potency [4] | activity change, positive = activation [5] -11% and -12.6% | Potency [6] | Potency [7] | Potency [9] | Potency [10] | Potency [11] | max response [12] -22.1% | Potency [19] | Potency [13] | Potency [14] | Potency [15] | Potency [16] | Potency [17]

COP(=O)(NC(C)=O)SC (stereo not given)
inactive: Potency [1] | outcome [2] | Potency [3] | Potency [6] | Potency [7] | Potency [18] | Potency [9] | Potency [10] | Potency [11] | max response [12] 1.36% and 10.1% | Potency [19] | Potency [13] | Potency [14] | Potency [15] | Potency [16] | Potency [17] | Potency [20]

O=P(OCCCl)(OCCCl)OCCCl
inactive: Potency [1] | outcome [2] | Potency [3] | Potency [4] | activity change, positive = activation [5] 1.87% and 3.07% | Potency [6] | Potency [7] | Potency [18] | Potency [9] | Potency [10] | Potency [11] | max response [12] -9.18% and -11.6% | Potency [19] | Potency [13] | Potency [14] | Potency [15] | Potency [16] | Potency [17] | Potency [20]

CC1CC(=O)O1 (stereo not given)
inactive: Potency [1] | outcome [2] | Potency [3] | Potency [6] | Potency [7] | Potency [18] | Potency [8] | Potency [9] | Potency [10] | Potency [11] | max response [12] 4.47% and -6.16% | Potency [19] | Potency [13] | Potency [14] | Potency [15] | Potency [16] | Potency [17] | Potency [20]

O=NN(c1ccccc1)c1ccccc1
inactive: Potency [1] | outcome [2] | Potency [3] | Potency [6] | Potency [7] | Potency [18] | Potency [9] | Potency [10] | Potency [11] | max response [12] 1.85% and 24% | Potency [19] | Potency [13] | Potency [14] | Potency [15] | Potency [16] | Potency [17] | Potency [20]
